This note sets out measurements from the supplement of paper PMC13380429.

Where a name gives a salt, the structure may show the parent alone. A number with no mark means an inactive call.

In the test the test system is Vero E6 infected with SARS-CoV-2. As to the kind of experiment: SARS-CoV-2 infection rate relative to infected DMSO; higher = more infection, active = 60 or less. To be noted: 24 h.
For `Cc1ccc(S(=O)(=O)NC2c3ccccc3Oc3ccccc32)cc1` (10 µM), the SARS-CoV-2 infection rate is 95.5%. For the molecule `O=C(O)CCCN1C(=O)c2cccc3cccc(c23)C1=O` [isodibut] (10 µM), the SARS-CoV-2 infection rate is 104%. For `COc1cccc2c1C(=O)c1c(O)c3c(c(O)c1C2=O)C[C@@](O)(C(=O)CO)C[C@@H]3O[C@H]1C[C@H](N2CCO[C@H](OC)C2)[C@H](O)[C@H](C)O1` [nemorubicin] (0.833333 µM), the SARS-CoV-2 infection rate is 108%. In the case of `O=C1NCCN1CCN1CCC(c2cn(-c3ccc(F)cc3)c3ccc(Cl)cc23)CC1` [sertindole] (0.833333 µM), the SARS-CoV-2 infection rate was 106%. The value for `O=C(N[C@@H]1Cc2ccccc2N(C[C@@H](O)CO)C1=O)c1cc2cc(Cl)sc2[nH]1` (10 µM) was 105%; that for `CCCCn1ccc(N2CCC(c3ccccc3)CC2)c(Cl)c1=O` (10 µM) was 116%.

Take `COc1ccc2c(c1)C=C1Cn3c-2c(C2CCCCC2)c2ccc(cc23)C(=O)NS(=O)(=O)N(C)CCOCCN(C)C1=O` (10 µM): the SARS-CoV-2 infection rate was 97.5%. Consider `O=C(NO)c1cnc(N2CCN(S(=O)(=O)c3ccc4ccccc4c3)CC2)nc1` (10 µM), for which the SARS-CoV-2 infection rate is 115%. The value for `CN1CCC(Nc2ncc3ncnc(Nc4ccc(F)c(Cl)c4)c3n2)CC1` (10 µM) was 114%; that for `NNCCc1ccccc1` [phenelzine] (10 µM) was 102%; that for `COc1ccc(CC(=O)NC(/N=C(\NC#N)Nc2cccc3ncccc23)C(C)(C)C)cc1OC` (stereo unspecified) (10 µM) was 97%.

On to `CNc1nc(C)nc(N[C@H]2CCC[C@@H](C(=O)NCc3ccc(C#N)cc3C(F)(F)F)C2)n1` (10 µM), for which the SARS-CoV-2 infection rate was 104%.

On to `CNCCc1cnc[nH]1` [N-alpha-methylhistamine-dihydrochloride] (10 µM), for which the SARS-CoV-2 infection rate was 110%.

With `Cc1nc(-c2cccnc2)sc1C(=O)Nc1ccccc1-c1cn2c(CN3CCOCC3)csc2n1` (10 µM), the SARS-CoV-2 infection rate was 98%. For `OC[C@H]1O[C@@H](n2cnc3c(N[C@H]4CCC[C@@H]4O)ncnc32)[C@H](O)[C@@H]1O` (10 µM), the SARS-CoV-2 infection rate was 100%. Next, `Nc1nc2ccc(OC(F)(F)F)cc2s1` [riluzole] (10 µM): 105%. As to `CC[C@H](C)[C@@H]1NC(=O)[C@H](Cc2ccc(O)cc2)NC(=O)[C@@H](N)CSSC[C@@H](C(=O)N2CCC[C@H]2C(=O)N[C@@H](CC(C)C)C(=O)NCC(N)=O)NC(=O)[C@H](CC(N)=O)NC(=O)[C@H](CCC(N)=O)NC1=O` [oxytocin] (10 µM), the SARS-CoV-2 infection rate was 110%.

`N=C(N)NCCC[C@@H](NC(=O)[C@@H]1CCCN1C(=O)[C@@H]1CSSCCC(=O)N[C@@H](Cc2ccc(O)cc2)C(=O)N[C@@H](Cc2ccccc2)C(=O)N[C@@H](CCC(N)=O)C(=O)N[C@@H](CC(N)=O)C(=O)N1)C(=O)NCC(N)=O` [desmopressin-acetate] (10 µM): the SARS-CoV-2 infection rate was 97.5%. Consider `CSCC[C@H](NC(=O)[C@H](CC(C)C)NC(=O)[C@@H](Cc1c[nH]c2ccccc12)NC(=O)[C@H](Cc1ccccc1)N(C)C(=O)[C@@H](Cc1c[nH]c2ccccc12)NC(=O)[C@@H](N)CCCNC(=N)N)C(N)=O` [antagonist-g] (10 µM), for which the SARS-CoV-2 infection rate was 114%.

Regarding `C[C@]12N[C@H](Cc3ccccc31)c1ccccc12` [dizocilpine-(-)] (10 µM), the SARS-CoV-2 infection rate was 106%. Regarding `O=C(CO)[C@@H](O)[C@@H](O)[C@H](O)CO` [tagatose] (10 µM), the SARS-CoV-2 infection rate was 108%. `O=C(CCCCC(=O)Nc1c(I)cc(I)c(C(=O)O)c1I)Nc1c(I)cc(I)c(C(=O)O)c1I` [iodipamide] (10 µM): the SARS-CoV-2 infection rate was 93%. Next, `CCN1CCCC(OC(=O)C(c2ccccc2)c2ccccc2)C1` (stereo unspecified) [piperidolate] (10 µM): 106%; `CCO/N=C(\C(=O)N[C@@H]1C(=O)N2C(C(=O)[O-])=C(Sc3nc(-c4cc[n+](C)cc4)cs3)CS[C@H]12)c1nsc(NP(=O)(O)O)n1` [ceftaroline-fosamil] (10 µM): 87.5%; `CNC(=O)c1cnn(-c2nc(N)c3ncn([C@@H]4O[C@H](CO)[C@@H](O)[C@H]4O)c3n2)c1` [regadenoson] (10 µM): 111%. With `Cc1ccc2c(c1)[C@H]1CN(C)CC[C@H]1N2` [stobadine] (10 µM), the SARS-CoV-2 infection rate is 98%.
